Hits are enriched below; roughly 1.4% of the tested compounds scored in any of these assays.
Pin1 inhibitor – blocks the human prolyl isomerase Pin1; Pin1 FP peptide displacement, HiFluor488, 10 min; Potency, µM (highest dose often 115 µM), inactives show at the top dose activity, negative = inhibition, most hits filed as inhibitors; 0.009% of 390,000 active; active means well fitted inhibition curve with a large enough effect in the polarisation, with a control signal flat, not every such curve was filed as active; inconclusive means small, poorly fitted or top-dose-only effect, or effect the other way, or a change in a side signal; inactive means no such curve, though single readings can be large or run the other way; the % refers to the polarisation; further: potency means the concentration at half of the fitted maximal effect; on the % scale 0 is the no-effect control and ±100 the full control effect
Target sequence (Q13526 whole entry, looked up): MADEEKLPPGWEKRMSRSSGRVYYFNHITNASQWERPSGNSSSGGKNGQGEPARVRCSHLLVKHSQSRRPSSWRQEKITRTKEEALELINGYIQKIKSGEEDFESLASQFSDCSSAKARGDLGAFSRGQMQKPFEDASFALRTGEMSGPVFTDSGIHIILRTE
pAkt inh – inhibitors of Akt phosphorylation; 0.32% of 360,000 active; activity change, % for hits at 50 µM; Neuro2A IGF-stimulated pAkt S473 HTRF, 20 min; hits give low values; in the data active means activity change below about -80%; inconclusive means mostly about -51% to -80%; further: on the % scale 0 is the no-effect control and ±100 the full control effect
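Single-point screen (50 µM final compound) in Neuro2A cells stimulated 20 min with 6 nM IGF at 37 deg C. After lysis, Ser473-phosphorylated Akt read by HTRF (ex 330 nm, em 615/665 nm) as the 665/615 ratio.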
AT treatment – potential ataxia-telangiectasia treatment. F2112 A-T fibroblasts, KAP-1 phosphorylation AlphaLISA; neocarzinostatin DNA damage 30 min before lysis. Potency, µM (highest dose often 57.5 µM), inactives show at the top dose activation, most hits filed as activators. 0.19% of 320,000 active. AID 485349; further: potency means the concentration at half of the fitted maximal effect; % of control where 0% means no effect; nearly all actives have a fitted effect of over 45% in size
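ATM-like activity read as KAP-1 phosphorylation via AlphaLISA donor/acceptor antibody pairs after lysis and 6 hr at 25C. Cells were ATM-null patient fibroblasts (F2112, hTERT), dosed 60 min, then exposed to the DSB inducer NCS for 30 min.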
TrxR1 substrate – rat thioredoxin reductase 1 substrate activity | 0.01% of 390,000 active | AID 588456 | Potency, µM (titrated, usually from 114 µM), inactives show top-dose activity change, negative = substrate turnover | purified TrxR1 substrate turnover, NADPH consumption readout | O89049; further: potency means the concentration at half of the fitted maximal effect; on the % scale 0 is the no-effect control and ±100 the full control effect; nearly all actives have a fitted effect of over 50% in size
Target sequence (O89049 whole entry, looked up): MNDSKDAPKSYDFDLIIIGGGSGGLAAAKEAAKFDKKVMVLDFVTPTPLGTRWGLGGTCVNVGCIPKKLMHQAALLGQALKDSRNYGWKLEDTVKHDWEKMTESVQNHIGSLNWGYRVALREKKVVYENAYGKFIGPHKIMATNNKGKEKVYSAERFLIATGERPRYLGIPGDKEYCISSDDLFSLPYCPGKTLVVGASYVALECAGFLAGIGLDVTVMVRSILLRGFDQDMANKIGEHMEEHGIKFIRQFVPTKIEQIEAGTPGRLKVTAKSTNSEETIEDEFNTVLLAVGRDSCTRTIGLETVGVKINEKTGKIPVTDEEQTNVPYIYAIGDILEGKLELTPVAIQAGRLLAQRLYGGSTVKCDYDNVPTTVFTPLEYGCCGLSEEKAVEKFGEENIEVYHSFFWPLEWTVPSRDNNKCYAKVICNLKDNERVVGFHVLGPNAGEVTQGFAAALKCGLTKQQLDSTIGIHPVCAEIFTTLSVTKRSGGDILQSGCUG
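Rat TrxR1, dispensed at 90 nM, was prereduced with 400 uM NADPH (final) for 5 min at ~22 deg C, then incubated with compound 15 min before 400 uM selenite. A first-read NADPH fluorescence drop versus no-compound background flagged substrates.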
TrxR1 inh – inhibitors of rat thioredoxin reductase 1. O89049. recombinant rTrxR1, NADPH fluorescence consumption, selenite substrate. Potency, µM (series often up to 114 µM), without a hit: at the top dose activity change, negative = inhibition, hits mostly inhibitors. 1% of 390,000 active; further: potency means the concentration at half of the fitted maximal effect; on the % scale 0 is the no-effect control and ±100 the full control effect; nearly all actives have a fitted effect of over 65% in size
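Rat TrxR1 (90 nM in the dispensed reagent) was pre-reduced with 400 uM NADPH for 5 min at room temperature, then incubated with compound for 15 min. After 400 uM selenite was added, NADPH fluorescence (Ex 340/Em 450 nm) was followed for 8 min.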
N370S GC – inhibits or activates N370S mutant glucocerebrosidase; AID 2101; 0.092% of 330,000 active; N370S GC spleen homogenate, 4MU-glucoside fluorescence; Potency, µM (highest dose often 59.4 µM), without a hit: top-dose activity change, negative = inhibition, usual class: inhibitors;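 further: potency means the concentration at half of the fitted maximal effect; 0% = full enzyme activity and -100% = no enzyme basal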
The depositor's hits bear a star; i = inactive; ? = inconclusive; · = no result given; ! = not confirmed by another sample; [ ] = remark or other dose. Unless noted, the call rests on the fitted dose curve; in most records, active means well fitted curve in the direction sought with a large enough effect; inconclusive means small, poorly fitted or top-dose-only effect, or another doubt; inactive means no such curve, though single readings can be large; an effect the other way counts as inactive or inconclusive.

SMILES	Pin1 inhibitor	pAkt inh	AT treatment	TrxR1 substrate	TrxR1 inh	N370S GC
CCOC(=O)CC(=O)c1cc(OC)c(OC)c(OC)c1	-8%	-106%*	-2%	2%	?	20%
CCCCCCC(=O)N(O)C1CC(=O)N(c2ccc(Cl)cc2)C1=O (stereo not given)	-6%	i	2%	9%[57.1 µM]	11µM*	-9%
COc1ccc(C(=O)COc2ccccc2N2C(=O)C3C4C=CC(C4)C3C2=O)cc1 (stereo not given)	7%	-139%*	·	-9%[57.1 µM]	6%	-13%
CCN(CC)c1ccc2nc3c(=O)n(C)c(=O)n(C)c3nc2c1	?	·	·	6%	6%	·
Nc1ccccc1N1CCN(C(=O)c2ccccc2)CC1	-4%	-103%*	-2%	12%[57.1 µM]	9%[57.1 µM]	2%
CCCCn1nnnc1SCC(=O)NCc1ccccc1	-5%	-115%*	·	11%[57.1 µM]	26%[57.1 µM]	3%
Cc1ccccc1OCc1nnc(SCc2cc(=O)c3cc(F)ccc3[nH]2)n1C	-4%	·	·	1%[57.1 µM]	10%[57.1 µM]	·
O=c1c2[nH]c3ccccc3c2nc2n1CCS2	2%	i	0%	-1%[57.1 µM]	31%[57.1 µM]	2%
COc1ccccc1CNC(=O)C1CCC(CNS(=O)(=O)c2ccc3c(c2)CCCC(=O)N3)CC1 (stereo not given)	1%	·	·	-13%[57.1 µM]	-21%[57.1 µM]	·
O=S1(=O)CCC(NS(=O)(=O)/C=C/c2ccccc2)C1 (stereo not given)	-1%	-114%*	6%	-4%	19%	1%
CC(=O)Nc1sc2c(c1C(N)=O)CCCC2	0%	i	0%	-3%	-14%	-5%
Cc1ccc(S(=O)(=O)c2nc(-c3cccs3)oc2SC(C)C)cc1	53%	·	·	10%	17%	·
O=C(Cc1ccc(Cl)cc1)N1CCN(c2ccc(F)cc2)CC1	-12%	i	32%	6%	-3%	-1%
COc1ccc(C(=O)COc2ccc(F)cc2)c(O)c1	-5%	i	-3%	3%	20%	4%
Cc1c([N+](=O)[O-])nnn1-c1cc(Cl)cc(Cl)c1	-1%	i	3%	8%	16µM*	6%
O=[N+]([O-])c1cc(S(=O)(=O)C(F)(F)F)ccc1Sc1nc2ccccc2s1	-1%	i	-6%	-7%	1.6µM*	·
CCOc1ccccc1N1CC(C(=O)Nc2nccs2)CC1=O (stereo not given)	7%	-124%*	3%	8%[57.1 µM]	13%[57.1 µM]	-1%
Cc1ccccc1-c1nc(CN2CCN(C(=O)c3ccco3)CC2)c(C)o1	9%	i	1%	-6%	56µM*	-3%
C=C1CCN(C(CC(C)C)C(=O)NCc2ccc(Cl)cc2)S(=O)(=O)c2ccccc21 (stereo not given)	5%	·	·	0%	19%	-4%
O=C(Cc1ccc(Cl)cc1)NCCc1c[nH]c2ccccc12	-3%	i	·	4%	14%	·
Cc1sc(NC(=O)c2ccccc2)c(C(c2ccccn2)N2CCN(CCO)CC2)c1C (stereo not given)	-1%	i	-1%	7%[57.1 µM]	6%[57.1 µM]	11%
CNC(C)C#Cc1c(-c2cc(OC)c(OC)c(OC)c2)noc1C (stereo not given)	-3%	i	8%	7%	71µM*!	1%
Cc1ccc(S(=O)(=O)CCC(=O)c2cccc([N+](=O)[O-])c2)cc1	-3%	i	-8%	11%[57.1 µM]	?	-3%
N#Cc1nc(NCC(F)F)c2ncn(-c3cccc(Cl)c3)c2n1	14%	·	·	·	·	·
O=C(Nc1nc2ccc(F)cc2s1)c1nc(S(=O)(=O)Cc2ccccc2)ncc1Cl	-6%	·	·	1%	3.5µM*	·
SMILES	Pin1 inhibitor	pAkt inh	AT treatment	TrxR1 substrate	TrxR1 inh	N370S GC
CCN(CC)c1ccc2cc(-c3nc(-c4ccc(Cl)cc4Cl)cs3)c(=O)oc2c1	?	·	·	-7%[57.1 µM]	11%[57.1 µM]	·
CCOc1ccc2c(c1)nc(SCC(=O)c1ccc(Br)s1)n2C	0%	·	7%	-6%	25µM*	3%
Cc1nc([N+](=O)[O-])cn1CC(=O)c1ccc(Br)cc1	7%	i	1%	4%	9%	-18%
O=C1S/C(=C\C=C\c2ccco2)C(=O)N1c1ccc(O)cc1	?	i	6%	-4%	?	10%
Cc1cc(NS(=O)(=O)c2ccc(NC(NC(=O)C(C(F)(F)F)C(F)(F)F)(C(F)(F)F)C(F)(F)F)cc2)no1	-6%	i	10%	4%[57.1 µM]	10µM*	-3%
C=C(C)C1(O)OC(=O)C=C1OC (stereo not given)	-6%	i	-1%	5%	14µM*	5%
Cc1cccc(OCCn2c(-c3ccco3)nc3ccccc32)c1	2%	i	5%	7%	?	?
CCN1CCCC1CNS(=O)(=O)c1ccc(Br)cc1 (stereo not given)	-2%	i	2.8µM*	9%	25%	-32%
Cn1c2ccccc2c2ccc3c(c21)C(=O)C=CC3=O	35%	i	·	15%[11.4 µM]	-71%[57.1 µM]	·
O=S(=O)(/C=C/c1ccccc1)n1cnc2ccccc21	-9%	-118%*	13%	-2%	1%	0%
CCOC(=O)CNC1CC(=O)N(c2ccc(Br)cc2)C1=O (stereo not given)	3%	i	2%	3%	28µM*	-1%
O=C(N/N=C/c1ccc([N+](=O)[O-])o1)c1ccc(NS(=O)(=O)c2cccs2)cc1	?	i	14%	-3%	10µM*	-14%
CCN(CC)C(=O)c1cc2c(=O)n3ccccc3nc2s1	-1%	i	12%	108%[57.1 µM]	29%[57.1 µM]	?
CC(/C=C/c1ccc(Cl)o1)=C\C(=O)O	-11%	i	-4%	-19%	?	4%
C/C(=N/N=C/c1ccccc1O)c1ccccc1O	3%	i	-9%	0%	-2%	-3%
O=C(c1ccc(S(=O)(=O)Cc2cc(F)ccc2F)c([N+](=O)[O-])c1)N1CCCC1	1%	i	4%	-9%[57.1 µM]	10µM*	-2%
CC(C)(C)c1cc(C(F)(F)F)c(C#N)c(=O)[nH]1	?	i	7%	437%	-18%[57.1 µM]	?
C[C@H](Cc1ccc(O)c(O)c1)[C@@H](C)Cc1ccc(O)c(O)c1	·	·	·	8%[57.1 µM]	13µM*	-2%
Cn1nc(C(F)(F)F)c(C#N)c1N1CCN(c2ccccc2F)CC1	6%	-107%*	·	-8%	-14%	4%
O=[S+]([O-])(c1ccc2c(c1)OCCO2)N1CCN([S+](=O)([O-])c2c(F)cc(O)cc2F)CC1	16%	·	·	·	·	·
O=C(c1ccco1)N1CCN(c2ccccc2F)CC1	2%	-117%*	-2%	-1%[57.1 µM]	14%	8%
Cc1ccc(C(=O)/C=C/C(=O)c2ccc(C)cc2)cc1	5%	i	25µM*	2%[57.1 µM]	3.2µM*	8%
